Test results taken from the supplement of paper PMC10849652.
Targets with a hit are over-represented here; the source holds about 7,900 in all. About 0.6% of all pairs of compound and target were hits.

Assays:
Assay in all cases: log2 fold change, soluble protein after heating vs DMSO (PISA); higher = thermal stabilisation; K562 cells, 10 uM, 30 min; active = over 0.2 and 3.5 SD of the protein, either way, in both replicates (recomputed)
erlotinib = compound: C#Cc1cccc(Nc2ncnc3cc(OCCOC)c(OCCOC)cc23)c1 [erlotinib]
How it was run: (§1)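 Quantification of soluble protein used TMTpro 16plex LC-MS/MS, with channel sums equalised. Samples were the supernatant after 21,000xg for 90 min of pooled aliquots from K562 cells (2×10^6 cells/mL) treated with 10 μM compound for 30 min, heated for 3 min over 48°C-58°C, and extracted in PBS with 0.5% NP-40 at 4°C. Values, from duplicates, describe thermal stability against control samples on a log2 fold-change scale.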

[1] = compound: C/C(=N\NC(=O)C1=CC(=CC=C1)S(=O)(=O)N2CCOCC2)/C3=C(C=CC(=C3)Cl)O
How it was run: as §1

[2] = compound: C1=CC(=C(C=C1Cl)C2=NC3=NC=CN=C3C(=N2)NC4=CC=NC=C4)F
How it was run: as §1

[3] = compound: C1=CC(=CC=C1C2=NC3=C(N2)C=C(C=C3)C(=O)N)OC4=CC=C(C=C4)Cl
How it was run: as §1

[4] = compound: C1=CC2=C(C=CC(=C2)/C=C\3/C(=O)NC(=NCC4=CC=CS4)S3)N=C1
How it was run: as §1

[5] = compound: C1=CC2=NC=CN=C2C=C1/C=C/3\C(=O)NC(=O)S3
How it was run: as §1

[6] = compound: C1=CC=C(C=C1)C2=NC(=C(N2)C3=CC=NC=C3)C4=CC(=C(C=C4)Cl)O
How it was run: as §1

[7] = compound: C1=CC=C2C(=C1)C3=NNC4=CC=CC(=C43)C2=O
How it was run: as §1

[8] = compound: C1CCN(C1)C(=O)NC2=CC=CC(=C2)NC3=NC=C(C(=N3)NCCC4=CN=CN4)Br
How it was run: as §1

[9] = compound: C1CN(CCC1(CC2=CC=C(C=C2)Cl)N)C3=NC=NC4=C3C=CN4
How it was run: as §1

Measured: log2 fold change

ADD2 (UniProt P35612)
inactive: erlotinib 0.008 | [1] -0.011 | [2] 0.025 | [3] 0.004 | [4] -0.004 | [5] 0.022 | [6] 0.012 | [7] -0.005 | [8] 0.004 | [9] 0.016

ARHGAP4 isoform 2 (UniProt P98171)
inactive: erlotinib 0.042 | [1] -0.338 | [3] 0.033 | [4] 0.121 | [5] -0.209 | [6] -0.016 | [7] -0.061 | [8] -0.117 | [9] 0.015

BRD3 (UniProt Q15059)
inactive: erlotinib -0.282 | [1] -0.072 | [3] 0.061 | [4] -0.021 | [5] 0.071 | [6] 0.128 | [7] 0.059 | [8] -0.163 | [9] -0.024

ATP6V0A1 (UniProt Q93050)
inactive: [5] 0.187

AASDH (UniProt Q4L235)
inactive: erlotinib 0.113 | [2] 0.037 | [3] 0.048 | [5] 0.158 | [6] 0.003 | [8] -0.058 | [9] 0.034

AZI2 (UniProt Q9H6S1)
Chain of UniProt Q9H6S1 (Q9H6S1 whole entry, looked up): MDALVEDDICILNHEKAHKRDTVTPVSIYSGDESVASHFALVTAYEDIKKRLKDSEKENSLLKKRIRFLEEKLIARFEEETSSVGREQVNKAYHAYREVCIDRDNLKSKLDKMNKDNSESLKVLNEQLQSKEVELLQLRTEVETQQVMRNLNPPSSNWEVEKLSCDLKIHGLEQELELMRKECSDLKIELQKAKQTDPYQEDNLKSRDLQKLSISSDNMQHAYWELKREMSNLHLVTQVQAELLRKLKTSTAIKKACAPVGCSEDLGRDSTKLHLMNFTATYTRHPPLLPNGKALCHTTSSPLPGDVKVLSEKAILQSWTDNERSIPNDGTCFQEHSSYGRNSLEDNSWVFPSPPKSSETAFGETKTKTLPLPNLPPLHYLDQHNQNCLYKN
inactive: erlotinib -0.039 | [3] -0.211 | [5] 0.009 | [6] -0.012 | [8] -0.025 | [9] 0.04

ADD1 isoform 4 (UniProt P35611)
inactive: [2] 0.169 | [5] -0.019

ADD3 isoform 2 (UniProt Q9UEY8)
Chain of UniProt Q9UEY8 (Q9UEY8 whole entry, looked up): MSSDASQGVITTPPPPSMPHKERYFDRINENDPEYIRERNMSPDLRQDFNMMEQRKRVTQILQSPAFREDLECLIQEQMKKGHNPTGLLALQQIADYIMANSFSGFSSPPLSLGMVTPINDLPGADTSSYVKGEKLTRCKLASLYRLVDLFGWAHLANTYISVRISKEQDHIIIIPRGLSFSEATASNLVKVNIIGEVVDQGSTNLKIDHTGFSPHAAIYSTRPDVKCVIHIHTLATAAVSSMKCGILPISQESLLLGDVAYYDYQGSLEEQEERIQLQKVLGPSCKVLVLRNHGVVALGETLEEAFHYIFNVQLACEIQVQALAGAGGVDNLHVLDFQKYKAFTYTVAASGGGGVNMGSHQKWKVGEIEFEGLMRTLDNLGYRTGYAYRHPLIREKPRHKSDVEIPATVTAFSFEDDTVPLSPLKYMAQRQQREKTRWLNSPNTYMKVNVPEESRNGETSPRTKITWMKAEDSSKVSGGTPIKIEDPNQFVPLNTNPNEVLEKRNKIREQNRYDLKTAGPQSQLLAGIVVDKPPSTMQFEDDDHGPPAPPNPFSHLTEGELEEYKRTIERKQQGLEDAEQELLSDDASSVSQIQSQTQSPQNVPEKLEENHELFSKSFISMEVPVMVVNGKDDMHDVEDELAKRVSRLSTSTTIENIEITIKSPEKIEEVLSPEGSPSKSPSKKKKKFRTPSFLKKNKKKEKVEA
inactive: [1] 0.171 | [2] -0.049 | [4] 0.057 | [6] 0.009 | [7] 0.047 | [8] -0.016 | [9] 0.034

AP2S1 (UniProt M0QZ21)
inactive: [8] -0.625 | [9] 0.21

AUNIP isoform 2 (UniProt Q9H7T9)
Chain of UniProt Q9H7T9 (Q9H7T9 whole entry, looked up): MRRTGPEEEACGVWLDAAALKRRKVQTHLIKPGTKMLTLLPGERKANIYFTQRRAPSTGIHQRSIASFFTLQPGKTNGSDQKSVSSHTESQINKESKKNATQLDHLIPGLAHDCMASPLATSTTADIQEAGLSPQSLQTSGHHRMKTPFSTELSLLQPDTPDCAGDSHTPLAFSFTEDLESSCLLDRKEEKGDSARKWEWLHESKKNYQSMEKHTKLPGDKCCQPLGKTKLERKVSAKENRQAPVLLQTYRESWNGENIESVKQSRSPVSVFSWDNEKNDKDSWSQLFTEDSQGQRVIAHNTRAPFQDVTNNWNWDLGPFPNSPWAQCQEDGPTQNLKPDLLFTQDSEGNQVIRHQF
inactive: erlotinib -0.023 | [1] 0.066 | [3] 0.297 | [4] 0.083 | [7] 0.027 | [8] 0.041 | [9] 0.066

BAIAP2 isoform 4 (UniProt Q9UQB8)
inactive: [8] -0.16 | [9] -0.048

AUH (UniProt Q13825)
Chain of UniProt Q13825 (Q13825 whole entry, looked up): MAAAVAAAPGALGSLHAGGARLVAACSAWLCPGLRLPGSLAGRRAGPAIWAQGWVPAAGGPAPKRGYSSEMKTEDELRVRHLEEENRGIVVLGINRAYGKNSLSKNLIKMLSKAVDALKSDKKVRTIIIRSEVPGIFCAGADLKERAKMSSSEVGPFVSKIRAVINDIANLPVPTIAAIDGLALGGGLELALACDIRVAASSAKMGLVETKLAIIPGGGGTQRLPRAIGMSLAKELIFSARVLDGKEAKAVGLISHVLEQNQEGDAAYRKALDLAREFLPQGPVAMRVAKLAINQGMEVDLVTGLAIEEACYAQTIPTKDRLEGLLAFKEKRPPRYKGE
inactive: erlotinib 0.155 | [1] 0.042 | [3] -0.035 | [4] -0.122 | [5] 0.112 | [6] 0.039 | [7] 0.065 | [8] -0.028 | [9] 0.059

APOH (UniProt P02749)
Chain of UniProt P02749 (P02749 whole entry, looked up): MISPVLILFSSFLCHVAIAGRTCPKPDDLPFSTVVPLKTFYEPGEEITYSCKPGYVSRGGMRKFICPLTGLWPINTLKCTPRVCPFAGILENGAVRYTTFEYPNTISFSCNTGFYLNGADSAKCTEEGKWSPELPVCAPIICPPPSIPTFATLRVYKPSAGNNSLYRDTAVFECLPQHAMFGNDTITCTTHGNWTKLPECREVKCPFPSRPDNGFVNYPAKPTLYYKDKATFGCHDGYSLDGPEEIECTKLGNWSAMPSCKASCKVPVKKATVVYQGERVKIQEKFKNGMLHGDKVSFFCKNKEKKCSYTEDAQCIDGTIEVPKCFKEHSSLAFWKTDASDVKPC
inactive: erlotinib -0.214 | [1] -0.028 | [3] 0.051 | [4] -0.026 | [5] 0.069 | [6] -0.1 | [7] -0.092 | [8] 0.188 | [9] 0.09

ATXN3 isoform 1 (UniProt P54252)
Chain of UniProt P54252 (P54252 whole entry, looked up): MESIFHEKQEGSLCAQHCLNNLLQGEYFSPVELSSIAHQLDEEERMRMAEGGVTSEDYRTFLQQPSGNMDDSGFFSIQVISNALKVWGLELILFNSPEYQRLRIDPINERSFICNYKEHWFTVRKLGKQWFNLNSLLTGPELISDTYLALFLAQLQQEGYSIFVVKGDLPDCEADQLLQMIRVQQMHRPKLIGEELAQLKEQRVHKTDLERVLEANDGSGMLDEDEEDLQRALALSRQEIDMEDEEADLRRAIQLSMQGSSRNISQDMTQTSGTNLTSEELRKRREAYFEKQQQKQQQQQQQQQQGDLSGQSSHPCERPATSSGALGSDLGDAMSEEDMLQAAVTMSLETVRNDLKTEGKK
inactive: erlotinib 0.082 | [1] 0.107 | [3] 0.038 | [4] -0.042 | [5] 0.082 | [6] -0.038 | [7] -0.115 | [8] -0.073 | [9] -0.002

BRAF, A0A2R8Y8E0
inactive: erlotinib 0.073 | [1] 0.15 | [3] 0.083 | [4] -0.248 | [7] -0.047 | [8] -0.235 | [9] -0.26
active: [6] -0.987

ACSL6 isoform 1 (UniProt Q9UKU0)
inactive: erlotinib -0.066 | [2] 0.02 | [3] 0.025 | [5] -0.083 | [6] -0.061 | [8] -0.03 | [9] 0.04

AP2M1 (UniProt C9JTK4)
inactive: [1] -0.114 | [2] 0.036 | [4] 0.322 | [5] 0.172 | [7] -0.12 | [8] 0.084 | [9] -0.065

ARMC8 isoform 6 (UniProt Q8IUR7)
inactive: erlotinib -0.145 | [1] 0.081 | [3] -0.168 | [4] -0.075 | [5] 0.078 | [7] -0.067

ALDH2 isoform 2 (UniProt P05091)
inactive: [1] -0.197 | [2] -0.106 | [4] 0.6 | [5] 0.07 | [6] -0.263 | [7] 0.131 | [8] 0.208 | [9] 0.032

APH1A (UniProt Q96BI3)
inactive: erlotinib 0 | [1] -0.046 | [3] 0.052 | [4] 0.073 | [5] 0.048 | [7] -0.09 | [8] -0.188 | [9] 0.071

BRMS1 (UniProt Q9HCU9)
Chain of UniProt Q9HCU9 (Q9HCU9 whole entry, looked up): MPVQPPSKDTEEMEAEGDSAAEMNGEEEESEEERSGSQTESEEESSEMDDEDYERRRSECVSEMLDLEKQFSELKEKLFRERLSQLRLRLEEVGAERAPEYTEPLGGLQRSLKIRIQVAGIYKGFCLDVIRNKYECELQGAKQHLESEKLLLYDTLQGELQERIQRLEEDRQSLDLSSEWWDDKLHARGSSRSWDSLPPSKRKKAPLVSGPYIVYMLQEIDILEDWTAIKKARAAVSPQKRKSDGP
inactive: [2] 0.075 | [4] 0.09 | [7] -0.041 | [8] 0.024 | [9] 0.119
active: [1] -0.656

ATXN7L3 isoform 2 (UniProt Q14CW9)
inactive: erlotinib 0.069 | [1] -0.31 | [3] 0.071 | [4] 0.025 | [5] 0.159 | [6] -0.122 | [7] -0.037

ANGEL1 (UniProt Q9UNK9)
inactive: [5] 0.161 | [6] -0.107 | [8] -0.149 | [9] 0.092

ADAMTS5 (UniProt Q9UNA0)
Chain of UniProt Q9UNA0 (Q9UNA0 whole entry, looked up): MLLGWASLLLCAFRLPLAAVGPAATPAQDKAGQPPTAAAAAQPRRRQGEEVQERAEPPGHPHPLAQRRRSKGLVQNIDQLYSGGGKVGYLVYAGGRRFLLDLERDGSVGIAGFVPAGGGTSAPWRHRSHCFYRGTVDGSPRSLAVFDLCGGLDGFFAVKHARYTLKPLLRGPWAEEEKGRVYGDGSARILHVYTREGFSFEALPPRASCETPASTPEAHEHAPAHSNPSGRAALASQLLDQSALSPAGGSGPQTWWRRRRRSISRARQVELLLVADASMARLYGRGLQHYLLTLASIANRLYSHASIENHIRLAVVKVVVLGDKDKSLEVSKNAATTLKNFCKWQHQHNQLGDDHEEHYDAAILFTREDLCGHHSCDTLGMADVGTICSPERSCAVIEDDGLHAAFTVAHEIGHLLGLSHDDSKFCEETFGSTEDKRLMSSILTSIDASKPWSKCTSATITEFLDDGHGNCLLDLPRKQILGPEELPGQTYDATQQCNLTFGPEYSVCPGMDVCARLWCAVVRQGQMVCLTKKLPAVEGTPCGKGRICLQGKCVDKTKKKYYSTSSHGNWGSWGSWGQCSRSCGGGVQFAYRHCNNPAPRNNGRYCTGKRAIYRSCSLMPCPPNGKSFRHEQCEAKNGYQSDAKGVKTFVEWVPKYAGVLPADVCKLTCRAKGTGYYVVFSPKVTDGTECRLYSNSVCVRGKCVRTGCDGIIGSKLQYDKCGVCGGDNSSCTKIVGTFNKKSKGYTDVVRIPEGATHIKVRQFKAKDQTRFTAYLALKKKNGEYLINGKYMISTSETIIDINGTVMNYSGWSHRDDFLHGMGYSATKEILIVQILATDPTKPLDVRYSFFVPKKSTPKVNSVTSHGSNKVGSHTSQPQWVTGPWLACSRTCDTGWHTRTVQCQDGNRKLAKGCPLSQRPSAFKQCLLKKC
inactive: erlotinib 0.186 | [3] -0.124 | [4] 0.171 | [5] 0.012 | [6] 0.072 | [7] 0.043 | [8] -0.06 | [9] 0.113
active: [1] -0.518

ADPRH (UniProt P54922)
inactive: erlotinib -0.021 | [2] -0.047 | [3] -0.047 | [5] 0.008 | [6] -0.011 | [8] 0.141 | [9] -0.065

ADD2 isoform 9 (UniProt P35612)
inactive: [5] -0.025 | [6] 0.203

BDH2 (UniProt Q9BUT1)
Chain of UniProt Q9BUT1 (Q9BUT1 whole entry, looked up): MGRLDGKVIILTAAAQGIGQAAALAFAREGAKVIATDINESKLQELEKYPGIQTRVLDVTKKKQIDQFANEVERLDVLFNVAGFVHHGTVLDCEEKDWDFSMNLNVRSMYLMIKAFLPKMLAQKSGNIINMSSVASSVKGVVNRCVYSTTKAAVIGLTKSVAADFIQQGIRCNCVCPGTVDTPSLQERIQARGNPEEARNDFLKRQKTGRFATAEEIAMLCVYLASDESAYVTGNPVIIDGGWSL
inactive: erlotinib -0.003 | [1] 0.204 | [3] 0.184 | [4] -0.031 | [5] -0.005 | [6] 0.085 | [7] 0.103

ARRDC1 (UniProt Q8N5I2)
inactive: erlotinib -0.079 | [2] -0.075 | [3] 0.038 | [5] -0.05 | [6] 0.042 | [8] -0.03 | [9] -0.066

AARSD1 (UniProt Q9BTE6)
inactive: erlotinib 0.131 | [1] -0.415 | [3] 0.054 | [4] -0.063 | [5] -0.117 | [7] 0.197

ARFIP1 isoform 2 (UniProt P53367)
Chain of UniProt P53367 (P53367 whole entry, looked up): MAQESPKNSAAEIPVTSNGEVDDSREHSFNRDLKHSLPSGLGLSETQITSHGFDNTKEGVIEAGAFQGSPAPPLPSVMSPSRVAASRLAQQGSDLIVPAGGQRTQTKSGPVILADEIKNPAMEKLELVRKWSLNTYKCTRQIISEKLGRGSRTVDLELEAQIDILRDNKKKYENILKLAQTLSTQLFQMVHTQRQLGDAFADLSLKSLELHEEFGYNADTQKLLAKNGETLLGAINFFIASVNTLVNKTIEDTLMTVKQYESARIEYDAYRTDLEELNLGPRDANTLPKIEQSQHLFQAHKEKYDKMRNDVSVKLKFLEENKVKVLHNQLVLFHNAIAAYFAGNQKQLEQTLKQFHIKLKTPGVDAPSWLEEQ
inactive: erlotinib 0.106 | [2] -0.064 | [3] -0.051 | [5] -0.06

BRD2 isoform 2 (UniProt P25440)
inactive: erlotinib -0.552 | [3] 0.204 | [4] -0.073 | [5] 0.367 | [7] 0.137 | [8] -0.08 | [9] -0.002

BAP18 isoform 3 (UniProt Q8IXM2)
Chain of UniProt Q8IXM2 (Q8IXM2 whole entry, looked up): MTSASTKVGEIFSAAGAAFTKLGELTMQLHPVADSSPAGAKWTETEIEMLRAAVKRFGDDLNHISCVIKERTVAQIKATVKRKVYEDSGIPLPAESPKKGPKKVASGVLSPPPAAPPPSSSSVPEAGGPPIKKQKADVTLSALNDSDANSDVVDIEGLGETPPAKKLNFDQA
inactive: erlotinib 0.02 | [3] -0.146 | [8] -0.039 | [9] -0.015

AKNA (UniProt Q7Z591)
inactive: erlotinib -0.147 | [3] 0.195

ANK2 (UniProt Q01484)
inactive: erlotinib -0.089 | [1] -0.173 | [3] -0.028 | [4] 0.325 | [5] -0.059 | [6] 0.011 | [7] -0.031 | [8] -0.126 | [9] -0.131

ACTR3B (UniProt Q9P1U1)
inactive: erlotinib -0.033 | [3] 0.073 | [6] -0.078 | [8] -0.012 | [9] 0.145

ARL4A (UniProt P40617)
Chain of UniProt P40617 (P40617 whole entry, looked up): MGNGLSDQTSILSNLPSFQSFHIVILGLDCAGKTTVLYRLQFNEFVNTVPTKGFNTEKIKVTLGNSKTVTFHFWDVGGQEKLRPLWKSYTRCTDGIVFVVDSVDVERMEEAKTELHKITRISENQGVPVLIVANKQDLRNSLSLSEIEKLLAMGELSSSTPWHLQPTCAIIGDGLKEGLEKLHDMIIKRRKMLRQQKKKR
inactive: [1] 0.009 | [4] 0.35 | [5] -0.053 | [7] 0.047

ABITRAM (UniProt Q9NX38)
Chain of UniProt Q9NX38 (Q9NX38 whole entry, looked up): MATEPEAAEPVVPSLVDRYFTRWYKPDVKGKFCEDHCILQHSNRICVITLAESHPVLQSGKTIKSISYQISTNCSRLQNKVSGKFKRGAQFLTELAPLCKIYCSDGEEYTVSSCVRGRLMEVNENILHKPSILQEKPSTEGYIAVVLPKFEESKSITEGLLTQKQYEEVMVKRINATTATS
inactive: [1] 0.084 | [2] 0.029 | [4] 0.018 | [5] 0.023 | [6] -0.05 | [7] 0.034 | [8] -0.037 | [9] 0.018
